Measured values: PubChem BioAssay (EPA / NIEHS)
Results filed as inconclusive are left out. Calls of active or inactive are those of the source. How the source made its calls: active means hit-call score of the fitted dose curve at least 0.9, where 1 is the maximum; inconclusive means response in the unintended direction; inactive means score below 0.9.

Experiments:
[1] = biological target: human Peroxisome Proliferator-activated Receptor delta (PPARd), PPARD (gene 5467) (UniProt Q03181); experiment: ATG_PPARd_TRANS: Attagene TRANS-FACTORIAL HepG2 Assay for human Peroxisome Proliferator-activated Receptor delta (PPARd) (AID 2283002)
Method in brief: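 HepG2 cells transiently transfected with multiplexed GAL4-UAS reporter units and exogenous chimeric NR-Gal4 proteins; 24 h compound exposure. Reporter mRNA measured by RT-PCR, 6-FAM labelling, HpaI digestion and capillary electrophoresis; gain of signal versus DMSO.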

[2] = biological target: human Retinoic Acid Receptor beta (RARb), RARB (gene 5915) (UniProt P10826); experiment: ATG_RARb_TRANS: Attagene TRANS-FACTORIAL HepG2 Assay for human Retinoic Acid Receptor beta (AID 2283004)
Sequence of human Retinoic Acid Receptor beta (RARb), RARB (gene 5915) (P10826 whole entry, looked up, the tested form may be a part): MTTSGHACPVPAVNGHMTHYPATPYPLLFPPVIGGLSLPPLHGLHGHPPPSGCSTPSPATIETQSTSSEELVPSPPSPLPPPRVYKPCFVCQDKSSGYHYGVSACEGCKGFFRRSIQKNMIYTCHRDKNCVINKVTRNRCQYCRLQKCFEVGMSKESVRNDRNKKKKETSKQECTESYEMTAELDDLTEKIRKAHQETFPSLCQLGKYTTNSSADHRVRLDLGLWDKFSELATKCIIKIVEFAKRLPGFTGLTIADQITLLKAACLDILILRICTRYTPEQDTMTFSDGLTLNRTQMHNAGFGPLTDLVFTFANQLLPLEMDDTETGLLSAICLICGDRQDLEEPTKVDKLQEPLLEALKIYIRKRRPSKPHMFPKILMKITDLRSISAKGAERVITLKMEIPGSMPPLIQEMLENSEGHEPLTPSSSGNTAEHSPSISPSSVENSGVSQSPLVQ
Method in brief: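 HepG2 cells transiently transfected with multiplexed GAL4-UAS reporter units expressing chimeric NR–Gal4 fusions; 24 h compound exposure. Reporter mRNA quantified by RT-PCR, 6-FAM labelling, HpaI digestion and capillary electrophoresis; gain-of-signal fitted against DMSO baseline.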

[3] = biological target: Retinoic acid receptor alpha (Homo sapiens) (UniProt P10276); experiment: ATG_RARa_TRANS: Attagene TRANS-FACTORIAL HepG2 Assay for human Retinoic Acid Receptor alpha (RARa) (AID 2283005)
Sequence of Retinoic acid receptor alpha (Homo sapiens) (P10276 whole entry, looked up, the tested form may be a part): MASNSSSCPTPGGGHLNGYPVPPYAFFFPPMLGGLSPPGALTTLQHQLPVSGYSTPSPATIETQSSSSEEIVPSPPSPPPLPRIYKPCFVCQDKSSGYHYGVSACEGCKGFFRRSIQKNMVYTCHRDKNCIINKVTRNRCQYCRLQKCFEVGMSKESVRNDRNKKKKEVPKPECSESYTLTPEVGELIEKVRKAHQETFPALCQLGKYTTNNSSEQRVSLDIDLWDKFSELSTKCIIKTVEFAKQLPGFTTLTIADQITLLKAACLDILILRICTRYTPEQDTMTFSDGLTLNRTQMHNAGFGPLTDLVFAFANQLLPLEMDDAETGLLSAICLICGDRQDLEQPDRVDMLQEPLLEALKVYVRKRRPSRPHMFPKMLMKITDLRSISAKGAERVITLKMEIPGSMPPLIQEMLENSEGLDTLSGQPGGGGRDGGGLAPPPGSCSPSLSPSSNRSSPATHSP
Method in brief: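 HepG2 cells transiently transfected with multiple reporter units expressing chimeric RARα-GAL4 fusion, with GAL4-UAS-driven reporters. After 24 h compound exposure, reporter mRNA induction quantified by RT-PCR and capillary electrophoresis with fluorescent labeling; gain-of-signal fitted relative to DMSO control.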

[4] = biological target: Nuclear receptor subfamily 1 group I member 2 (Homo sapiens) (UniProt O75469); experiment: ATG_PXR_TRANS: Attagene TRANS-FACTORIAL HepG2 Assay for human Pregnane X Receptor (PXR) (AID 2283008)
Sequence of Nuclear receptor subfamily 1 group I member 2 (Homo sapiens) (O75469 whole entry, looked up, the tested form may be a part): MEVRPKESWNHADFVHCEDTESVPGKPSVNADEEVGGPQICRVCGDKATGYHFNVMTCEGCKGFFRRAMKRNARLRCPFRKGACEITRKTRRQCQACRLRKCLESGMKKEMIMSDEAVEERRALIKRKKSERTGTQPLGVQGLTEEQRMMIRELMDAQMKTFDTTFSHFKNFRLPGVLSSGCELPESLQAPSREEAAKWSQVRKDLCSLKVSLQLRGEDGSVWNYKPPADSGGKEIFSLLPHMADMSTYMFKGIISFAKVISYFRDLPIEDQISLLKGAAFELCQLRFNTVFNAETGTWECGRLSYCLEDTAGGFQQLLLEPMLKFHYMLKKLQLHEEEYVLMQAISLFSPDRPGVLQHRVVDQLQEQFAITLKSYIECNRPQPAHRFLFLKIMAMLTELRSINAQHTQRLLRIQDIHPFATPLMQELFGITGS
Method in brief: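 Trans-factorial format: exogenous NR-Gal4 fusion activity, not endogenous factor, in transfected human HepG2 liver cells. After 24 h dosing, RNA isolated, reverse-transcribed, amplified and resolved by capillary electrophoresis; induction scored versus DMSO.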

[5] = biological target: human Retinoic Acid Receptor gamma (RARg), RARG (gene 5916) (UniProt P13631); experiment: ATG_RARg_TRANS: Attagene TRANS-FACTORIAL HepG2 Assay for human Retinoic Acid Receptor gamma (RARg) (AID 2283009)
Sequence of human Retinoic Acid Receptor gamma (RARg), RARG (gene 5916) (P13631 whole entry, looked up, the tested form may be a part): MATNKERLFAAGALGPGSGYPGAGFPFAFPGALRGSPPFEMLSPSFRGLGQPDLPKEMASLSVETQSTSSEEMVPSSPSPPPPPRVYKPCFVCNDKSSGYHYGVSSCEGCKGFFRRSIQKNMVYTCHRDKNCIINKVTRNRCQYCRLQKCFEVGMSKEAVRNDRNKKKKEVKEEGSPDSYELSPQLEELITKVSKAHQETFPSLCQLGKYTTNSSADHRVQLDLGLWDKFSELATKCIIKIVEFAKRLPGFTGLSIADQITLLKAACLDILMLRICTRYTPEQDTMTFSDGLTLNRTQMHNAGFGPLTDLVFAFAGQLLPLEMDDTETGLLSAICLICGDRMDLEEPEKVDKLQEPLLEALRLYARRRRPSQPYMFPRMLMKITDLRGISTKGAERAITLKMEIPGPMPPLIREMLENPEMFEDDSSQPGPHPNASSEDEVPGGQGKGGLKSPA
Method in brief: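 Transactivation of exogenous RARg-Gal4 fusion measured as reporter transcript induction after 24 h in transfected HepG2 cells. RNA reverse-transcribed, amplified, fluorescently labeled and resolved by capillary electrophoresis; increase relative to DMSO.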

[6] = biological target: Retinoic acid receptor RXR-alpha (Homo sapiens) (UniProt P19793); experiment: ATG_RXRa_TRANS: Attagene TRANS-FACTORIAL HepG2 Assay for human Retinoid X Receptor alpha (RXRa) (AID 2283012)
Sequence of Retinoic acid receptor RXR-alpha (Homo sapiens) (P19793 whole entry, looked up, the tested form may be a part): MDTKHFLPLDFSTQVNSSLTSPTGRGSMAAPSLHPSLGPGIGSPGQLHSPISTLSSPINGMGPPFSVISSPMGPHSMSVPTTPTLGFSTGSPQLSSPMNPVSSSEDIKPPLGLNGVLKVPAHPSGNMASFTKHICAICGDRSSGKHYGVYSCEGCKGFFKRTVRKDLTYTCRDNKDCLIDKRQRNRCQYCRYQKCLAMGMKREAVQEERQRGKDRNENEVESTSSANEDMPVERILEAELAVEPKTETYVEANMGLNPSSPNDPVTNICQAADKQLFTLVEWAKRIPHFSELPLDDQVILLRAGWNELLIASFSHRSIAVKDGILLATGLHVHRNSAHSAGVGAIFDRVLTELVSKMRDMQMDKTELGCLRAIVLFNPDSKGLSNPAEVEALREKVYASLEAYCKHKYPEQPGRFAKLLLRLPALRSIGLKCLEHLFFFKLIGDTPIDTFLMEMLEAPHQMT
Method in brief: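 TRANS format reporting activity of exogenous RXRa-Gal4 chimera in transiently transfected HepG2, 24 h exposure. Reporter transcripts quantified by RT-PCR with capillary electrophoresis, with gain of signal scored relative to DMSO.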

[7] = biological target: human Retinoid X Receptor beta (RXRb), RXRB (gene 6257) (UniProt P28702); experiment: ATG_RXRb_TRANS: Attagene TRANS-FACTORIAL HepG2 Assay for human Retinoid X Receptor beta (RXRb) (AID 2283013)
Sequence of human Retinoid X Receptor beta (RXRb), RXRB (gene 6257) (P28702 whole entry, looked up, the tested form may be a part): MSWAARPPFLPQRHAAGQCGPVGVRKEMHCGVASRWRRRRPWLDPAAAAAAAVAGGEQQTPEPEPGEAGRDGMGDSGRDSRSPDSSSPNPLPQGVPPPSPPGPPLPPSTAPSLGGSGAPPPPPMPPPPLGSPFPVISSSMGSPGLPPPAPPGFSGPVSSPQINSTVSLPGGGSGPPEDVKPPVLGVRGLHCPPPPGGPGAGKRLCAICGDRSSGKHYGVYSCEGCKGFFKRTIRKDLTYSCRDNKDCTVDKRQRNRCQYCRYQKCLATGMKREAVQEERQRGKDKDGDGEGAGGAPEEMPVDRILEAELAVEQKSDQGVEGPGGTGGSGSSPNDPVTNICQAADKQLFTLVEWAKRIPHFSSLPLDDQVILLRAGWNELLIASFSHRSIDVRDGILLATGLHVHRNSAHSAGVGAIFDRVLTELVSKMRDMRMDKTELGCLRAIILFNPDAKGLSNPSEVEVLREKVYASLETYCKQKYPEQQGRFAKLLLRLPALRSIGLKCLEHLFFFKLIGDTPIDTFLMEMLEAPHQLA
Method in brief: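 Readout is reporter transcript induction after 24 h dosing. It is measured by RT-PCR of total RNA followed by fluorescent capillary electrophoresis. HepG2 liver cells carry transfected multiple reporter units driven by an exogenous RXRb-Gal4 fusion; activity is relative to DMSO.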

[8] = biological target: human Thyroid Receptor alpha (THRa1), THRA (gene 7067) (UniProt P10827); experiment: ATG_THRa1_TRANS: Attagene TRANS-FACTORIAL HepG2 Assay for human Thyroid Receptor alpha (THRa1) (AID 2283014)
Sequence of human Thyroid Receptor alpha (THRa1), THRA (gene 7067) (P10827 whole entry, looked up, the tested form may be a part): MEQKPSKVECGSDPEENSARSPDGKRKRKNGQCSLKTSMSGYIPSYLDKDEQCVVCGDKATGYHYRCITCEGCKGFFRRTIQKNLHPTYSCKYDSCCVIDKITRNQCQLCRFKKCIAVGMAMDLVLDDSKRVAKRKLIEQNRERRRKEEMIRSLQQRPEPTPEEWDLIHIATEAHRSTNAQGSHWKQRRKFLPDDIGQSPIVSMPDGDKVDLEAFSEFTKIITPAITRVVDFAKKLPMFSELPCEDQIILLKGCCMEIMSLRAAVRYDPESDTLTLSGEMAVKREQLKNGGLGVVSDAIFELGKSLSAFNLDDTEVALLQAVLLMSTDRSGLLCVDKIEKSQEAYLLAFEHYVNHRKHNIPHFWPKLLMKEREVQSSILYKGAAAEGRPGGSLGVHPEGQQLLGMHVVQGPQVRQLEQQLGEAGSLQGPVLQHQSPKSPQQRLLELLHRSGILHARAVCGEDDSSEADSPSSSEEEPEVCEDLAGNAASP
Method in brief: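 HepG2 cells transiently transfected with multiplexed GAL4-UAS reporter units for exogenous chimeric THRa1-Gal4; reporter mRNA measured 24 h after dosing by RT-PCR, 6-FAM labelling, HpaI digestion and capillary electrophoresis. Gain-of-signal fitted versus DMSO baseline.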

[9] = biological target: Peroxisome proliferator-activated receptor gamma (Homo sapiens) (UniProt P37231); experiment: ATG_PPARg_TRANS: Attagene TRANS-FACTORIAL HepG2 Assay for human Peroxisome Proliferator-activated Receptor-gamma (PPARg) (AID 2283007)
Sequence of Peroxisome proliferator-activated receptor gamma (Homo sapiens) (P37231 whole entry, looked up, the tested form may be a part): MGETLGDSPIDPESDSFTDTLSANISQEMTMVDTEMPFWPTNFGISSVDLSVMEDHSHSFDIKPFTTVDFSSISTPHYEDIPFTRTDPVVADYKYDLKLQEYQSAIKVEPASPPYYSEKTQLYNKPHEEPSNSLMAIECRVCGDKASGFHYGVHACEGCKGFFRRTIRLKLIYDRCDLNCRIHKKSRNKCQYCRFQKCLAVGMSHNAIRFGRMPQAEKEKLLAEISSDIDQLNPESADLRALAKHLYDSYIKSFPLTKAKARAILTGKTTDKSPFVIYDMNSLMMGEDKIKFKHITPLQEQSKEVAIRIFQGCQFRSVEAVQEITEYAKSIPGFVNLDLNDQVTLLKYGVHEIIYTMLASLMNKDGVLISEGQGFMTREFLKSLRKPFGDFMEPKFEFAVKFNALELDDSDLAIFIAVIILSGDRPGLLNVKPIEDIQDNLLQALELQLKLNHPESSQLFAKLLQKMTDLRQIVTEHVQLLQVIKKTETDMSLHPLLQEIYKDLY
Method in brief: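 After 24 h of chemical exposure, transfected HepG2 cells carrying PPARγ-Gal4 chimera reporter constructs are lysed for RNA. Reporter transcripts are measured by RT-PCR and capillary electrophoresis with fluorescent labelling, and gain of signal is fitted versus DMSO.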

[10] = biological target: human RAR-related Orphan Receptor gamma (RORg), RORC (gene 6097) (UniProt P51449); experiment: ATG_RORg_TRANS: Attagene TRANS-FACTORIAL HepG2 Assay for human RAR-related Orphan Receptor gamma (RORg) (AID 2283011)
Sequence of human RAR-related Orphan Receptor gamma (RORg), RORC (gene 6097) (P51449 whole entry, looked up, the tested form may be a part): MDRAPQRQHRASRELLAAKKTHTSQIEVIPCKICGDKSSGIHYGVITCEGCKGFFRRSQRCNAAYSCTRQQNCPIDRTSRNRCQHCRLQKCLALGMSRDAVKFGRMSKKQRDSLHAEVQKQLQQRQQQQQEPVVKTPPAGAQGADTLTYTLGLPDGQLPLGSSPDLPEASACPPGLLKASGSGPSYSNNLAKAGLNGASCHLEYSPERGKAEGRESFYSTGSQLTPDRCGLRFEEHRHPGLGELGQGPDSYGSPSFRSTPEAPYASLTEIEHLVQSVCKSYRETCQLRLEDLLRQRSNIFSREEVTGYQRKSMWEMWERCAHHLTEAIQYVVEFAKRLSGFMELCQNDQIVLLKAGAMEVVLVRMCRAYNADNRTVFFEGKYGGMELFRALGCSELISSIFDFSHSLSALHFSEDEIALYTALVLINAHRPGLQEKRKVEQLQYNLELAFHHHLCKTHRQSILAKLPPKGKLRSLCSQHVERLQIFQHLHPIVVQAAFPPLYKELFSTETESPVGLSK
Method in brief: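 Readout: reporter transcript induction (RT-PCR, fluorescent primer extension, capillary electrophoresis) after 24 h compound exposure of transiently transfected HepG2 cells carrying a RORg-Gal4 chimera and GAL4-UAS reporters; DMSO served as baseline, with increasing signal fitted.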

[11] = biological target: human RAR-related Orphan Receptor beta (RORb), RORB (gene 6096) (UniProt Q92753); experiment: ATG_RORb_TRANS: Attagene TRANS-FACTORIAL HepG2 Assay for human RAR-related Orphan Receptor beta (RORb) (AID 2283010)
Sequence of human RAR-related Orphan Receptor beta (RORb), RORB (gene 6096) (Q92753 whole entry, looked up, the tested form may be a part): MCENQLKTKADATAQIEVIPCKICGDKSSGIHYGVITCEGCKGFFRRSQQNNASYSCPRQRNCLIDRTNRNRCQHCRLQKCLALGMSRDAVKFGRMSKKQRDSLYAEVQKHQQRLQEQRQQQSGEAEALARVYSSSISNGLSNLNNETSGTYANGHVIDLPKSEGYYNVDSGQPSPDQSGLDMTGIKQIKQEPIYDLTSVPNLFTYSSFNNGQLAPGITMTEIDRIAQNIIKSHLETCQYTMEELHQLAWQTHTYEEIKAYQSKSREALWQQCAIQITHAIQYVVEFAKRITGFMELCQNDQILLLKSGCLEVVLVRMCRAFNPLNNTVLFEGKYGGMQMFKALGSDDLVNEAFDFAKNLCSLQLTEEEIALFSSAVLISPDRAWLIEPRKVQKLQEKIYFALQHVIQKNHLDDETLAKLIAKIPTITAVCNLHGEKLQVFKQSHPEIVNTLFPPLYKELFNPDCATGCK
Method in brief: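 Read-out is reporter mRNA induction, quantified by RT-PCR with fluorescent capillary electrophoresis, 24 h post-dose in transiently transfected HepG2 expressing exogenous NR-Gal4 chimera. Activity fitted upward versus DMSO.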

Measured: AC50

CC(C)c1ccc2ncccc2c1
active: [4] 21.4 µM
not listed: [9] | [10] | [11]
inactive: all other assays above

O=C(O)CCCC(=O)O
inactive: [1] | [9] | [4]

COC(C=C(C)CCC=C(C)C)OC
active: [9] 57.2 µM
inactive: [1] | [4] | [10] | [6] | [7]

CC(=O)OC1CCCCC1
not listed: [2] | [7] | [8] | [9]
inactive: all other assays above

CCCCCCCCCCCCCc1ccccc1
not listed: [2] | [3] | [5]
inactive: all other assays above

C=C(C)C1CC=C(C)C(OC(C)=O)C1 (configuration not stated)
not listed: [2] | [6] | [8] | [10]
inactive: all other assays above

COc1nccnc1CC(C)C
inactive: [1] | [2] | [5] | [10] | [8]

Oc1ccc(-c2ccccc2)c(Cl)c1
active: [9] 39.9 µM
inactive: [1] | [4] | [5] | [8]

C=Cc1ccc(OC(C)=O)cc1
not listed: [3] | [5] | [8]
inactive: all other assays above

CC(CC(C)C)=NO
inactive: [1] | [3] | [11] | [10] | [6]

CC(C)(CO)COC(=O)C(C)(C)CO
inactive: [1] | [2] | [4] | [11] | [8]

c1ccc2cnccc2c1
inactive: [1] | [9] | [4] | [11] | [6] | [8]

CC(C=O)c1ccccc1 (configuration not stated)
active: [4] 5.82 µM
inactive: [1] | [9] | [11] | [6] | [7]

Cc1c[nH]c(=O)[nH]c1=O
inactive: [1] | [3] | [5] | [6] | [7]

C=CC(C)(O)CC/C=C(\C)CC (configuration not stated)
active: [4] 6.12 µM
not listed: [8] | [10] | [11]
inactive: all other assays above

CCOC(=O)c1ccccc1C
inactive: [2] | [3] | [10] | [8]

CC(C)(C)NC(=O)[C@H]1CC[C@H]2[C@@H]3CC[C@H]4NC(=O)C=C[C@]4(C)[C@H]3CC[C@]12C
inactive: [1] | [6]
active: [4] 19.8 µM

CC(C)c1ccc(O)c(C(C)C)c1
inactive: [2] | [9] | [5]
active: [4] 6.58 µM | [6] 54.6 µM | [7] 9.23 µM

CCCCOCCOCCOC(C)=O
inactive: [1] | [10] | [6] | [8]

CCCCC1CCC(=O)O1 (configuration not stated)
inactive: [2] | [3] | [9] | [5] | [6] | [7]
active: [4] 41.4 µM

CC1CCC(C(C)(C)S)C(=O)C1 (configuration not stated)
inactive: [1] | [6] | [7]
active: [9] 81.1 µM | [4] 1.89 µM

CC(C)(C)C1CCC(=O)CC1
not listed: [2] | [3] | [8] | [9]
inactive: all other assays above

O=C(Cl)c1ccc(C(=O)Cl)cc1
inactive: [2] | [4] | [5] | [11] | [8]

Cc1cccc(C(C)(C)C)c1O
active: [4] 19.9 µM | [7] 46.4 µM
inactive: [2] | [3] | [9] | [5] | [6]

Cc1ccc(S(=O)(=O)N=C=O)cc1
inactive: [1] | [9] | [10] | [6] | [7]

Cc1noc(NS(=O)(=O)c2ccc(N)cc2)c1C
inactive: [2] | [3] | [6]

CCCCCCCOC(=O)c1ccc(O)cc1
active: [7] 11.1 µM
inactive: [2] | [3] | [9] | [5]

CC(C)(CO)C(O)C(=O)NCCCO (configuration not stated)
inactive: [1] | [9] | [11] | [10] | [6]

CCCC/C=C/C=C\C=O
active: [9] 7.73 µM | [4] 1.57 µM
inactive: [1] | [6] | [8]

CO[Si](C)(C)OC
inactive: [2] | [9] | [4] | [8]

[Cl][Eu]([Cl])[Cl]
inactive: [1] | [9] | [10] | [7]

CCCCc1ccc(Cl)cc1
inactive: [1] | [9] | [4] | [6] | [7]

CC(=O)OC(C)c1ccccc1 (configuration not stated)
inactive: [2] | [10] | [6]

CCCCOC(=O)C(C)CC (configuration not stated)
inactive: [1] | [4] | [10] | [7]

CCCCNC(=S)NCCCC
not listed: [1] | [3] | [6]
inactive: all other assays above

Cc1cc(=O)[nH]c(=O)[nH]1
inactive: [1] | [10] | [6] | [8]

O=C(O)/C=C/c1ccccc1
active: [7] 121 µM
inactive: [1] | [9] | [4] | [6]

CC(=O)CCC=C(C)C
inactive: [2] | [9] | [11] | [7]

COc1cc(O)c(C(=O)c2ccccc2)cc1S(=O)(=O)O
inactive: [1] | [9] | [4] | [6] | [7]

CCCCCCCCCC(C)=O
inactive: [1] | [9] | [4] | [6] | [7]

CC(C)CO
inactive: [2] | [3] | [11]

CC1CC(=O)CC(C)(C)C1 (configuration not stated)
inactive: [1] | [4] | [5]

CCCCCCCCCCCCC
not listed: [2] | [3] | [5] | [11]
inactive: all other assays above

CCCCNS(=O)(=O)c1ccc(C)cc1
inactive: [1] | [4] | [6] | [8]

CCCCC(CC)COS(=O)(=O)O (configuration not stated)
inactive: [1] | [10] | [8]

CCCCC(=O)O
inactive: [2] | [3] | [5] | [11] | [10]

CCOC(=O)OC(=O)OCC
inactive: [1] | [4] | [5] | [6] | [8]

c1ccc(-c2nc3ccccc3[nH]2)cc1
active: [4] 23.4 µM
inactive: [1] | [9] | [6] | [7] | [8]

CC(C)C(=O)OCCOc1ccccc1
inactive: [1] | [9] | [11] | [10]

CCc1occc(=O)c1O
inactive: [1] | [6]

C=Cc1cccc(C)c1
inactive: [1] | [9] | [4] | [10] | [7]

CC1CCC(=O)C1=O (configuration not stated)
inactive: [2] | [9] | [4]
active: [7] 59.8 µM

CCc1cccc(CC)c1
inactive: [3] | [9] | [5] | [7]

COCC(=O)O
inactive: [3] | [9] | [10] | [6] | [8]

O=C(O)C1CCC(C(=O)O)CC1 (configuration not stated)
inactive: [7]

CC(=O)CC(=O)Nc1ccccc1C
inactive: [5] | [11] | [7]

C=CC(=O)OCCCCCCCCCC
inactive: [4] | [11] | [10] | [6] | [7] | [8]
active: [9] 3.15 µM

COC(=O)CC(C)CCC=C(C)C (configuration not stated)
inactive: [9] | [4] | [11] | [6] | [7]

N=C1C=CC(=C(c2ccc(N)cc2)c2ccc(N)cc2)C=C1
inactive: [5] | [11] | [10] | [6]
active: [9] 31.9 µM

CCCCCC(=O)OCC
inactive: [11] | [6] | [7]

CC(C)(c1ccccc1)c1ccc(Nc2ccc(C(C)(C)c3ccccc3)cc2)cc1
inactive: [9] | [4] | [11] | [7]

C=C1C[C@H]2[C@@H]3C=C(C)C4=CC(=O)CC[C@]4(C)[C@H]3CC[C@]2(C)[C@@]1(OC(C)=O)C(C)=O
inactive: [4] | [6]

CC(=O)c1ccc(S(=O)(=O)NC(=O)NC2CCCCC2)cc1
inactive: [3] | [9] | [4] | [5] | [11] | [10]

CC1(C)[C@@H]2CC[C@@]1(C)C(=O)C2
inactive: [3] | [4] | [5] | [6]

CCCCCCO
inactive: [9] | [7]

CN1CCN(C)CC1
inactive: [10] | [6]

O=C1c2ccccc2C(=O)c2cc(S(=O)(=O)O)ccc21
inactive: [9] | [6] | [7]

CCC(C)(O)CCCC(C)C (configuration not stated)
inactive: [9] | [4] | [6] | [7]

CCCCC(C=O)CC (configuration not stated)
inactive: [9] | [4] | [6] | [7]

C=C(C)OC(C)=O
inactive: [4] | [5] | [10]
